Shown are actives, neighbours in structure and some others; about 0.68% of the full set was active somewhere.
Tb PYK inh = inhibitors of Trypanosoma brucei pyruvate kinase; Q57TT1; TbPYK enzyme, Kinase-Glo Plus ATP luminescence, 45 min; Potency, µM (top dose mostly 76.8 µM), hits mostly inhibitors; 410,000 tested, 0.12% active; AID 624173; also: nearly all actives have a fitted effect of over 50% in size
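TbPYK + substrate in 50 mM TEA pH 7.2, 100 mM KCl, 10 mM MgCl2, 0.05% BSA, 0.01% Tween-20; cpd pinned; ADP 130 uM final; 45 min RT; Kinase-Glo Plus 10 min; luminescence endpoint.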
AMA1-RON2 inh = AMA1-RON2 (P. falciparum) interaction inhibition. 360,000 tested, 0.2% active. AlphaScreen AMA1-biotinylated RON2 peptide binding. AID 720542. Potency, µM (titrated, usually from 58.2 µM), usual class: inhibitors; also: nearly all actives have a fitted effect of over 45% in size
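AMA1 (3D7) with his tag at 25 nM final met compounds first, then biotinylated RON2 peptide at 25 nM; detection used donor plus acceptor beads, 10 µg/mL apiece, read by AlphaScreen after 30 min at room temperature.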
LmPK inhibitor = blocks Leishmania mexicana pyruvate kinase activity. Potency, µM (doses to about 57.5 µM), hits mostly inhibitors. purified LmPK, Kinase-Glo ATP luminescence, 1 h. Q27686. 290,000 tested, 0.37% active
Target sequence (Q27686 whole entry, looked up): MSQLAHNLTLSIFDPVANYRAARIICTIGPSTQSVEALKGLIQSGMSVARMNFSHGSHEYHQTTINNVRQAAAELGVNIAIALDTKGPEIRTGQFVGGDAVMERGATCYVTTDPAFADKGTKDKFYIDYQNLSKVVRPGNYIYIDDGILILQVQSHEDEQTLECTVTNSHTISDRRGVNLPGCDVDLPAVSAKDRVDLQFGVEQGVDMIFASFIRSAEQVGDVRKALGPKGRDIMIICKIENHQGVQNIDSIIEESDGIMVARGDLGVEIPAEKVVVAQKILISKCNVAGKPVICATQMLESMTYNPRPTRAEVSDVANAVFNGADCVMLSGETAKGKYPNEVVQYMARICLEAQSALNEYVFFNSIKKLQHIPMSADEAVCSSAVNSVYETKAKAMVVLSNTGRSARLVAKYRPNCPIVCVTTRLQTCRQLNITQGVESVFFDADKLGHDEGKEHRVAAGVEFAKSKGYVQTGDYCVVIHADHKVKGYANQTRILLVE
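qHTS format; LmPK 0.1 nM; substrates PEP 0.5 mM and ADP 0.1 mM. One-hour room-temperature incubation, then coupled luciferase luminescence; 0.5 nM enzyme wells mark activation.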
RE007 growth inh = less growth of the S. pombe RE007 Vpr strain; S. pombe RE007 Vpr strain, BacTiter-Glo ATP luminescence, 24 h; Potency, µM (doses to about 92.2 µM), most hits filed as inhibitors; 360,000 tested, 0.21% active; active = well fitted falling curve with a large enough effect; inconclusive = small, poorly fitted or top-dose-only effect; inactive = no such curve, though single readings can be large or run the other way; also: nearly all actives have a fitted effect of over 50% in size
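Fission yeast strain RE007, carrying one chromosomally integrated HIV-1 vpr copy, was seeded at OD 0.01 in PMG+AL medium with 23 nL pinned compound. After 24 h at 30 °C and 99% humidity, viability was read by BacTiter-Glo luminescence.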
Numbers stand for hits; - = inactive; ? = inconclusive; . = not tested or not shown; [ ] = dose if it differs, or a comment. Unless noted, calls follow the shape of the dose curve; as a rule, active = well fitted curve in the direction sought with a large enough effect; inconclusive = small, poorly fitted or top-dose-only effect, or another doubt; inactive = no such curve, though single readings can be large; an effect the other way counts as inactive or inconclusive.

SMILES	Tb PYK inh	AMA1-RON2 inh	LmPK inhibitor	RE007 growth inh
COc1cc2c(cc1OC)C(=Cc1ccc(N(C)C)cc1)C=C2	-	8.91µM	.	-
C=C1c2cccc(O)c2C(=O)C2C(=O)[C@]3(O)C(=O)C(C(N)=O)C(=O)[C@@H](N(C)C)[C@@H]3[C@@H](O)[C@H]12 (stereo not given in full)	?	0.89µM	.	-
CCN(CC)c1ccc(N=Nc2nn(C)c(C)c2[N+](=O)[O-])cc1	-	-[11.6 µM]	-	-
O=C(Nc1ccccc1)c1cn2ccccc2n1	-	-	15.8µM	-
CCOC(=O)c1cc(S(=O)(=O)N2CC(C)CC(C)C2)cn1C (stereo not given)	-	-	-	-
Cc1ccc(NC(=O)CCCCCC2NC(=O)NC2C)cc1 (stereo not given)	-	0.21µM	-	-
Cc1c(NS(=O)(=O)c2ccc(N3CCN(C)CC3)c([N+](=O)[O-])c2)c(=O)n(-c2ccccc2)n1C	-	-	-	-
Cc1ccc(C2CC2c2n[nH]c(=S)n2-c2ccc(C)cc2)cc1 (stereo not given)	?	-	11µM	-
Cc1cccc(Cn2c(=O)n(Cc3ccccc3)c(=O)c3oc4ccccc4c32)c1	-	.	.	.
COc1ccc(OC)c(CNc2ccc([N+](=O)[O-])cc2C)c1	-	13µM	-	-
CCc1ccccc1-n1c(-c2ccncc2)n[nH]c1=S	25µM	-	13µM	-
Cc1[nH]n(-c2ccc([N+](=O)[O-])cc2)c(=O)c1C=NCCN1CCN(C(=O)c2cccc(F)c2)CC1	-	-	?	8.9µM
Cc1onc(C(=O)/C=C/N(C)C)c1C(=O)Nc1nccs1	-	-	-	-
COc1ccc(C(=O)NCCOc2cccc(Oc3ccccc3)c2)cc1OC	-	-	.	-
Cc1ccc(C)c(S(=O)(=O)N2CCC3(CC2)OCCO3)c1	-	-	-	-
CCCN(CC(=O)Nc1ccccc1C)C(=O)C1CC(=O)N(c2ccccc2C(C)CC)C1 (stereo not given)	-	-	.	-
O=C1C(=Cc2ccccc2[N+](=O)[O-])Cc2ccccc21	-	-	.	2.5µM
Cc1c(Cc2ccccc2)c(NCCN(C)C)n2c(nc3ccccc32)c1C#N	-	-	-	-
S=c1[nH]nc(-c2cccnc2)n1C1CCCCC1	?	-	8.91µM	-
Cc1ccc(/C=C/C(=O)N2CCN(S(=O)(=O)c3ccc(C)c(C)c3)CC2)o1	14.1µM	-	-	-
Cc1cccc(C(=O)Oc2csc(=S)n2C(=O)c2cccc(C)c2)c1	28.2µM	-	-	-
CCCOC(=O)c1ccc(NC(=O)C2C3C=CC(O3)C2C(=O)O)cc1 (stereo not given)	-	-	-	13µM
Brc1ccc(-c2nc(-c3ccncc3)no2)o1	-	-	-	-
Cc1csc(NC(=O)c2ccc(C(=O)Nc3nc(C)cs3)cc2)n1	.	.	-	.
COc1ccc(-c2n[nH]c(=S)n2Cc2ccco2)cc1	?	-	?	-
SMILES	Tb PYK inh	AMA1-RON2 inh	LmPK inhibitor	RE007 growth inh
c1ccc(-c2ccc(-c3nc(-c4ccncc4)no3)cc2)cc1	-	-	-	-
O=C1/C(=C\c2cc([N+](=O)[O-])ccc2O)SC(=S)N1Cc1ccc(Cl)cc1	-	-	-	39.8µM
COc1cc(OC)c2c(-c3ccccc3)cc(=O)oc2c1C(CCN1CCOCC1)c1ccc(N(C)C)cc1 (stereo not given)	-	28µM	.	-
Cc1ccc(-n2c(-c3ccncc3)n[nH]c2=S)c(C)c1	7.1µM	-	-	-
Cc1onc(-c2c(F)cccc2Cl)c1C(=O)N1CCCc2ccccc21	7.1µM	-	-	-
CCOc1ccccc1NC1=C(Cl)C(=O)N(Cc2ccccc2)C1=O	-	-	-	-
COc1ccc(Cl)cc1-c1n[nH]c(=S)n1C1CCCCC1	?	-	7.1µM	-
CC1CCCN(C2=C(NS(=O)(=O)c3ccc(Br)cc3)C(=O)c3ccccc3C2=O)C1 (stereo not given)	-	?	-	-
Oc1cccc2ccc(/C=C/c3cccs3)nc12	-	-	22µM	?
CC(=O)C(Sc1nn(C)c(=S)s1)C(=O)Nc1ccccc1 (stereo not given)	32µM	-	-	?
CCOC(=O)C(=O)c1c(C)cc2ccccn12	-	-	-	-
C(=N\Nc1nc2ccccc2[nH]1)/c1ccncc1	-	-	-[11.5 µM]	-
COc1ccc(C(=O)N2CCC(C(=O)Nc3ccc4c(c3)OCO4)CC2)cc1	-	-	-	-
CC(=O)c1ccc2c(c1)C1C=CCC1C(C(=O)O)N2 (stereo not given)	-	3.98µM	-	-
COc1ccc(OC)c(NC2=C(Cl)C(=O)N(Cc3ccccc3)C2=O)c1	-	13µM	-	-
O=C(COC(=O)c1cccs1)c1ccccc1	-	-	14µM	?

Bioassay records as filed in PubChem.
